# Only some compounds are listed: those with a hit (about 3.2% of all), similar ones and a draw of the others.
# Sm TGR block – blocks Schistosoma mansoni thioredoxin glutathione reductase. Potency, µM (top dose mostly 114 µM), without a hit: top-dose activity change, negative = inhibition, hits mostly inhibitors. AID 485364. purified TGR, DTNB reduction, TNB absorbance 405 nm. Q962Y6. 3% of 360,000 active; further: nearly all actives have a fitted effect of over 60% in size
#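 TGR 20 nM + NADPH 100 uM (dispensed conc.), cpd preinc 15 min RT; start with NADPH (500 uM addition) then DTNB (15 mM addition). Kinetic TNB absorbance, 405 nm filter. Four-parameter Hill fit across titration.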
# TbPYK inhibitor – T. brucei pyruvate kinase inhibition. Q57TT1. TbPYK enzyme, Kinase-Glo Plus ATP luminescence, 45 min. Potency, µM (doses to about 76.8 µM), without a hit: top-dose activity, negative = inhibition, actives largely listed as inhibitors. 0.12% of 410,000 active. AID 624173; further: nearly all actives have a fitted effect of over 50% in size
#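 Luminescence from Kinase-Glo Plus, added after a 45-minute room-temperature reaction, served as the end-point read-out. The enzyme and substrate were preincubated with compound before ADP (130 uM final) initiated turnover. Concentration-effect curves came from normalized qHTS data.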
# RE007 growth inh – less growth of the S. pombe RE007 Vpr strain | S. pombe RE007 Vpr strain, BacTiter-Glo ATP luminescence, 24 h | Potency, µM (doses to about 92.2 µM), without a hit: at the highest dose activity change, negative = less growth, hits mostly inhibitors | 0.21% of 360,000 active; active means well fitted falling curve with a large enough effect; inconclusive means small, poorly fitted or top-dose-only effect; inactive means no such curve, though single readings can be large or run the other way; further: nearly all actives have a fitted effect of over 50% in size
#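 Fission yeast strain RE007, carrying one chromosomally integrated HIV-1 vpr copy, was seeded at OD 0.01 in PMG+AL medium with 23 nL pinned compound. After 24 h at 30 °C and 99% humidity, viability was read by BacTiter-Glo luminescence.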
# LmPK inhibitor – blocks Leishmania mexicana pyruvate kinase activity. Potency, µM (doses to about 57.5 µM), for the others: at the highest dose activity change, negative = inhibition, usual class: inhibitors. purified LmPK, Kinase-Glo ATP luminescence, 1 h. 0.37% of 290,000 active. AID 1721. Q27686
# Target sequence (Q27686 whole entry, looked up): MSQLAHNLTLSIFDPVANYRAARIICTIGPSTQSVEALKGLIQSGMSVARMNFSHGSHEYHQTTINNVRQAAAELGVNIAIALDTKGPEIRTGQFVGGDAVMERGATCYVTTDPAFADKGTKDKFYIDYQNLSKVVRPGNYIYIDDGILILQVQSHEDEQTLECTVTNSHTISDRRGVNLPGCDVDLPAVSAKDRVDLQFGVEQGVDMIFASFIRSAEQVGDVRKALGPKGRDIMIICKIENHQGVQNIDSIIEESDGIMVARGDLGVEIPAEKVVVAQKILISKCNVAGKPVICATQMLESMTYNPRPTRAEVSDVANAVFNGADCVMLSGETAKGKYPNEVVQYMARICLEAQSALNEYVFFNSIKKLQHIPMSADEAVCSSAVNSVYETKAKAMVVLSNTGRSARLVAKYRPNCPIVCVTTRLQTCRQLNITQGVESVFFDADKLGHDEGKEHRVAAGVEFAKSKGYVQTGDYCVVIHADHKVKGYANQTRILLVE
#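 qHTS format; LmPK 0.1 nM; substrates PEP 0.5 mM and ADP 0.1 mM. One-hour room-temperature incubation, then coupled luciferase luminescence; 0.5 nM enzyme wells mark activation.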
# AMA1-RON2 inh – AMA1-RON2 (P. falciparum) interaction inhibition; AlphaScreen AMA1-biotinylated RON2 peptide binding; Potency, µM (top dose mostly 58.2 µM), for inactives: at the highest dose activity change, negative = inhibition, actives largely listed as inhibitors; 0.2% of 360,000 active;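 further: 0% = vehicle wells and -100% = peptide control; nearly all actives have a fitted effect of over 45% in size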
#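 AMA1 (3D7) with his tag at 25 nM final met compounds first, then biotinylated RON2 peptide at 25 nM; detection used donor plus acceptor beads, 10 µg/mL apiece, read by AlphaScreen after 30 min at room temperature.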
# * marks the source's active call; other numbers are inactive results; ? = inconclusive; nt = no result given; [ ] = dose if it differs, or a comment. Unless noted, the call rests on the fitted dose curve; in most records, active means well fitted curve in the direction sought with a large enough effect; inconclusive means small, poorly fitted or top-dose-only effect, or another doubt; inactive means no such curve, though single readings can be large; an effect the other way counts as inactive or inconclusive. Unless noted, on the % scale 0 is the no-effect control and ±100 the full control effect; potency means the concentration at half of the fitted maximal effect.
SMILES,Sm TGR block,TbPYK inhibitor,RE007 growth inh,LmPK inhibitor,AMA1-RON2 inh
CC(=O)NC1=C(NC2CCS(=O)(=O)C2)C(=O)c2ccccc2C1=O (stereo not drawn),0.71µM*,?,-23%,-8%,-8%
CCCSc1ncc(Cl)c(C(=O)N2CCN(c3ccc(OC)cc3)CC2)n1,0%,4%,nt,nt,nt
O=C(O)CCCNC(=O)/C(=C\C=C\c1ccccc1)NC(=O)c1ccccc1Cl,40µM*,-4%,-3%,3%,-2%
O=C(CCN1C(=O)C2C3C=CC(C3)C2C1=O)NCCN1CCCc2ccccc21 (stereo not drawn),?,11%,4%,3%,10%
O=C1NN(c2ccccc2)C(=O)/C1=C\c1ccc(-c2cc([N+](=O)[O-])ccc2O)o1,-18%,?,-9%,18µM*,-8%
COc1ccc(NC(=O)c2c(NCc3cccs3)sc3c2CCCC3)c(OC)c1,-5%,-7%[15.4 µM],nt,nt,nt
Cc1ccc(C23CC4CC(CC(NC(=O)N5CCN(C)CC5)(C4)C2)C3)cc1,-2%,-2%,13µM*,2%,7%
O=C(CN1CCOC1=O)N1CCCC(N2CCN(c3cccc(C(F)(F)F)c3)CC2)C1 (stereo not drawn),40µM*,0%,-1%,-6%,-3%
CC(=O)Oc1ccc(N2C(=O)CC(N3CCOCC3)C2=O)cc1 (stereo not drawn),22µM*,-1%,-2%,1%,-7%
CCCCNC(=S)Nc1cccc(S(=O)(=O)NC2=NCCC2)c1,40µM*,-18%,-2%,nt,12%
O=C(Nc1ccc(C(F)(F)F)cc1)C1CCCN(c2cnccn2)C1 (stereo not drawn),-1%,-5%,nt,nt,nt
CN(C)c1ccc(-c2csc(C(O)c3ccccc3)n2)cc1 (stereo not drawn),nt,6%,8%[18.4 µM],nt,25µM*
O=C(O)c1cccc(Cn2c(Cl)c(/C=N/NC(=O)c3ccc(O)cc3)sc2=O)c1,32µM*,-8%,-2%,1%,-11%
COCCn1c(CCC(=O)Nc2ccc(OC)c(OC)c2)nc2cccnc21,3%,-3%,nt,nt,nt
O=C(Nc1nc(-c2ccc(Cl)cc2Cl)cs1)C1CCCO1 (stereo not drawn),-2%,-1%,16µM*,0%,1%
Cc1nc(-c2ccc(Cl)cc2)sc1CCNC(=O)c1ccco1,-6%,-4%,nt,nt,nt
COc1cccc(CNC(=O)c2ccc(CN3CC(=O)N4CCCCC4C3=O)cc2)c1 (stereo not drawn),-1%,9%,nt,nt,nt
O=C(NCc1ccco1)C(=O)NCC1OCCN1C(=O)c1ccc(Cl)cc1 (stereo not drawn),18µM*,0%,0%,4%,27%
CN(CCC#N)C(=O)COC(=O)c1c2c(nc3ccccc13)/C(=C/c1ccco1)CC2,10µM*,-19%,-10%,-8%,-17%
Brc1ccc(Oc2ccc(Br)cc2Br)c(Br)c1,38%,2%,0%,nt,36%
OCC1(CC2CCCCO2)CCN(C/C=C/c2ccccc2)CC1 (stereo not drawn),1%,2%,-17%,0%,4%
O=C(Nc1ccccc1)Oc1ccc[nH]c1=O,50µM*,7%,-8%,-7%,-5%
Nc1nc(SCC(=O)c2cc3ccccc3o2)n[nH]1,0%,-12%,6%,2%,38%
CCOc1ccc(N(C(C)C(=O)NC2CCCCCC2)S(C)(=O)=O)cc1 (stereo not drawn),-5%,-15%,12%,-3%,-9%
COC(=O)c1nn(-c2ccc3c(c2)OCO3)cc1O,14%,-1%,-21%,18µM*,-3%
COc1ccc(S(=O)(=O)n2nc(C)c(S(=O)(=O)N3CCC(C)CC3)c2C)cc1C,1%,-9%,nt,nt,nt
Nc1nc(SCC(=O)N2N=C3/C(=C/c4ccco4)CCCC3C2c2ccco2)n[nH]1 (stereo not drawn),?,-10%,3%,-5%,-4%
CCN(CC)c1ccc(NC(=O)CN(C)Cc2cccs2)cc1,-25%,-12%,-12%,-5%,13µM*
O=C(NCc1ccccn1)Nc1ccc(Br)cc1,11%,8%,-14%,-6%,15%

# Bioassay records from PubChem.
